From PubChem BioAssay AID1159580 (chemical genetic matrix, 2015)
“And” between values parts separate entries of the source, which are not always exact repeats. Equal entries are not always repeated. Out of some 5,500 compounds screened, about 2,000 (36%) were called active. Inconclusive results (about 18%) are left out. Rule as the data show it: active = normalized growth mostly below about 0.91 (no sharp cut-off); inconclusive = no clear call, values can overlap the other calls; inactive = mostly above about 0.92. The list shows a part of the results.

Test: chemical genetic growth profiling, strain panel (AID 1159580);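 also: tested at 20 µM; growth read once vehicle control cultures reached saturation at 30 °C; 1 = growth at the plate median or of vehicle wells; lower values mean less growth of the strain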
Conditions: S. cerevisiae deletion strains, growth OD

Measured: normalized growth

Fc1ccc([C@@H]2CCNC[C@H]2COc2ccc3c(c2)OCO3)cc1
inactive: locus YAL013W, strain DEP1, hits give low values 1.02 | locus YAL021C, strain ccr4, hits give low values 1 | locus YAL026C, strain drs2, hits give low values 0.997 | locus YAL030W, strain snc1, hits give low values 1.01 | locus YBL061C, strain skt5, hits give low values 0.991 | locus YBR009C, strain hhf1, hits give low values 1.01 | locus YBR021W, strain FUR4, hits give low values 1.01 | locus YBR023C, strain chs3, hits give low values 1 | locus YBR171W, strain sec66, hits give low values 0.984 | locus YBR229C, strain ROT2, hits give low values 1.01 | locus YBR231C, strain swc5, hits give low values 0.992 | locus YBR279W, strain paf1, hits give low values 1 | locus YCL011C, strain gbp2, hits give low values 0.999 | locus YCL016C, strain dcc1, hits give low values 0.99 | locus YCL029C, strain bik1, hits give low values 1.02 | locus YCL061C, strain MRC1, hits give low values 0.998 | locus YCL069W, strain vba3, hits give low values 1 | locus YCR088W, strain abp1, hits give low values 1 | locus YDL005C, strain med2, hits give low values 1.01 | locus YDL035C, strain GPR1, hits give low values 1.03 | locus YDL040C, strain nat1, hits give low values 0.992 | locus YDL074C, strain BRE1, hits give low values 1.01 | locus YDL101C, strain DUN1, hits give low values 1.01 | locus YDL134C, strain PPH21, hits give low values 1 | locus YDL185W, strain tfp1, hits give low values 1.01 | locus YDL192W, strain arf1, hits give low values 1.01 | locus YDR001C, strain nth1, hits give low values 0.999 | locus YDR069C, strain doa4, hits give low values 1.01 | locus YDR101C, strain arx1, hits give low values 1 | locus YDR137W, strain rgp1, hits give low values 1.09 | locus YDR150W, strain NUM1, hits give low values 1 | locus YDR159W, strain sac3, hits give low values 1.01 | locus YDR162C, strain NBP2, hits give low values 1 | locus YDR195W, strain ref2 1.02 | locus YDR297W, strain sur2, hits give low values 0.998 | locus YDR318W, strain mcm21, hits give low values 1.02 | locus YDR334W, strain swr1, hits give low values 1.01 | locus YDR335W, strain msn5, hits give low values 1.01 | locus YDR388W, hits give low values 1 | locus YDR392W, strain spt3, hits give low values 1.02 | locus YDR502C, strain sam2, hits give low values 0.998 | locus YEL003W, strain gim4, hits give low values 1.01 | locus YEL037C, strain rad23, hits give low values 1 | locus YEL061C, strain CIN8 (second series), hits give low values 1 | locus YEL061C, strain CIN8, hits give low values 1.01 | locus YER015W, strain faa2, hits give low values 1.01 | locus YER016W, strain bim1, hits give low values 0.99 | locus YER110C, hits give low values 1.02 | locus YER111C, strain swi4, hits give low values 0.984 | locus YER155C, strain BEM2 (second series), hits give low values 1.01 | locus YER155C, strain BEM2, hits give low values 1 | locus YER167W, strain BCK2, hits give low values 1.02 | locus YFR010W, strain ubp6, hits give low values 1.03 | locus YGL078C, strain dbp3, hits give low values 0.989 | locus YGL086W, strain mad1, hits give low values 1.02 | locus YGL167C, strain pmr1, hits give low values 1 | locus YGL173C, strain kem1, hits give low values 0.986 | locus YGL227W, strain vid30, hits give low values 0.987 | locus YGL240W, strain doc1, hits give low values 0.99 | locus YGL248W, strain PDE1, hits give low values 1.01 | locus YGL253W, strain hxk2, hits give low values 0.993 | locus YGR078C, strain PAC10, hits give low values 1 | locus YGR135W, strain pre9, hits give low values 0.987 | locus YGR229C, strain SMI1, hits give low values 1 | locus YGR252W, strain gcn5, hits give low values 1.05 | locus YHR013C, strain ard1, hits give low values 0.998 | locus YHR027C, strain rpn1, hits give low values 1 | locus YHR030C, strain SLT2, hits give low values 1.01 | locus YHR079C, strain IRE1 (second series), hits give low values 1 | locus YHR079C, strain IRE1, hits give low values 1.02 | locus YHR094C, strain hxt1, hits give low values 0.999 | locus YHR129C, strain ARP1, hits give low values 1.01 | locus YHR142W, strain chs7, hits give low values 0.969 | locus YHR200W, strain rpn10, hits give low values 1.01 | locus YIL066C, strain RNR3, hits give low values 1.01 | locus YIL073C, strain SPO22, hits give low values 1.09 | locus YIL125W, strain kgd1, hits give low values 0.997 | locus YIR030C, strain dcg1, hits give low values 1 | locus YJL092W, strain hpr5, hits give low values 0.998 | locus YJL095W, strain BCK1 (second series), hits give low values 0.995 | locus YJL095W, strain BCK1, hits give low values 1.02 and 1.01 | locus YJL115W, strain asf1, hits give low values 1 | locus YJL129C, strain trk1, hits give low values 0.987 | locus YJL134W, strain LCB3, hits give low values 1.01 | locus YJL154C, strain vps35, hits give low values 1.02 | locus YJL164C, strain tpk1, hits give low values 1.01 | locus YJL166W, strain qcr8, hits give low values 1.03 | locus YJL168C, strain set2, hits give low values 1.01 | locus YJL187C, strain SWE1 (second series), hits give low values 1 | locus YJL187C, strain SWE1, hits give low values 1.01 | locus YJR043C, strain POL32, hits give low values 1.04 | locus YJR066W, strain TOR1, hits give low values 1.02
